Bioassay records (PubChem)
CapD inh = Bacillus anthracis CapD inhibitors, primary screen, biochemical, fluorescence intensity; CapD gamma-glutamyltranspeptidase (Bacillus anthracis Ames Ancestor); purified CapD enzyme, fluorescence intensity read-out; hits give low values; z-score (concentration not given with the values); 140,000 compounds, 0.23% hits; AID 492967, 2010; in the data active = z-score mostly below about -2.9, no sharp cut-off; inactive = mostly above about -1.9
* marks the source's active call; other numbers are inactive results. The entries come from a sample that favours hits as a whole.

Results for COc1ccc(N(C(C)=O)S(=O)(=O)c2ccc(C)cc2)cc1 ?
CapD inh: -3.4

Results for Oc1c(C(c2ccccc2Cl)N2CCCCC2)ccc2cccnc12 (stereo unspecified) ?
CapD inh: 61

Results for CN(C)c1nc2nonc2nc1Nc1ccc(F)cc1 ?
CapD inh: -5.2*

How did CCCNC(=O)Cn1nc(C)c2sc3ccccc3c2c1=O do in these assays?
CapD inh: -5.8*

What do the screens show for `CC(=O)Nc1cccc(F)c1C(=O)O`?
CapD inh: -0.13

Results for CCC1CCCCN1C(=O)CSc1nnc(-c2ccc(Cl)cc2)o1 (stereo unspecified) ?
CapD inh: -4.8*

How did O=C(c1cc2cc(Br)ccc2oc1=O)N1CCSC1c1cccc([N+](=O)[O-])c1 (stereo unspecified) do in these assays?
CapD inh: 0.3

How did CN1CCN(C(c2ccccn2)c2cc(Cl)c3cccnc3c2O)CC1 (stereo unspecified) do in these assays?
CapD inh: -8.1*

What do the screens show for `Cc1nc2ccc(NC(=O)c3cccc(Br)c3)cc2s1`?
CapD inh: -0.085

What do the screens show for `CN(C)/C=C/C(=O)c1ccco1`?
CapD inh: -4.4*

Results for C=CCc1c(C)c(C#N)c2nc3ccccc3n2c1NCCc1ccc(OC)c(OC)c1 ?
CapD inh: 6.6

What do the screens show for `O=c1c2ccc(N/N=C/c3c4ccccc4cc4ccccc34)c3cccc(c32)c2nc3ccccc3n12`?
CapD inh: -0.14

How did O=C1NC(=S)N(c2ccc(Br)cc2)C(=O)/C1=C/c1cccn1-c1ccccc1 do in these assays?
CapD inh: -0.31

What do the screens show for `Oc1ccc(-c2ncc(-c3cnc4ccccc4n3)c(-c3ccccc3)n2)cc1`?
CapD inh: 4.1

How did CCOC(=O)c1c[nH]c2ccccc2c1=O do in these assays?
CapD inh: -0.28

What do the screens show for `COc1ccc(C2/C(=C(\O)c3ccccc3)C(=O)C(=O)N2CCN2CCOCC2)cc1` (stereo unspecified)?
CapD inh: -0.94

What do the screens show for `COC(=O)N=Nc1c(O)[nH]c2ccc(Br)cc12`?
CapD inh: -0.73

What do the screens show for `N#CC1=C(N)Oc2ccc(Br)cc2C1C(C#N)C#N` (stereo unspecified)?
CapD inh: 0.91

Results for Cc1cc2nc(Cc3ccc(Cl)cc3Cl)c(=O)[nH]c2cc1C ?
CapD inh: 1.2

How did CC1(C)OC(=O)C(=Cc2ccc(-c3ccccc3)o2)C(=O)O1 do in these assays?
CapD inh: 0.36

Results for CCCOc1ccc(Cl)cc1C(=O)O ?
CapD inh: -0.66

What do the screens show for `N#C/C(=N/O)c1nc2ccccc2s1`?
CapD inh: -4.5*

What do the screens show for `CCC(C)(C)c1ccc(S(=O)(=O)N2CCC(NC(=O)OC(C)(C)C)C2)cc1` (stereo unspecified)?
CapD inh: -0.27

Results for O=[N+]([O-])/C=C/c1c(F)cccc1Cl ?
CapD inh: 0.67

Results for Cc1ccc2c(c1)-c1c(ssc1=S)C(C)(C)N2C(=O)c1ccccc1Cl ?
CapD inh: -0.94

How did COc1ccc(/C=C2/SC(=S)NC2=O)cc1COc1ccc(F)cc1F do in these assays?
CapD inh: -1.6

Results for COc1cc(/C=C2\SC(=O)N(c3c(C)n(C)n(-c4ccccc4)c3=O)C2=O)ccc1O ?
CapD inh: -0.56

Results for Oc1[nH]c(=S)sc1C=Nc1ccccc1 ?
CapD inh: 0.18

Results for O=C1NC(=S)NC(=O)C1=C/C=C/c1ccccc1 ?
CapD inh: 0.025

What do the screens show for `O=C(O)c1cc(Nc2ccccc2C(=O)O)nc(Nc2ccccc2C(=O)O)n1`?
CapD inh: -5.1*

How did Cc1ccc(C)n1-c1ccsc1-c1cc2nc(-c3ccccc3)cc(=O)n2[nH]1 do in these assays?
CapD inh: 37

What do the screens show for `O=C(N/N=C/c1cccs1)N/N=C/c1cccs1`?
CapD inh: -2.7

How did NC(=O)c1oc2ccccc2c1NC(=O)c1cccs1 do in these assays?
CapD inh: 0.76

Results for COc1ccc(C(=O)c2sc3nc(-c4ccco4)cc(C(F)(F)F)c3c2N)cc1OC ?
CapD inh: 0.67

What do the screens show for `CC1CS/C(=C(/C(=O)O)C(=O)/C=C/c2cccc(O)c2)S1` (stereo unspecified)?
CapD inh: -5.4*

How did CN(C)C(=O)C(CCN1CCC(O)(c2ccccc2)CC1)(c1ccccc1)c1ccccc1 do in these assays?
CapD inh: 0.56

What do the screens show for `CCN(CC)S(=O)(=O)N1CCC(C(=O)NCc2ccccc2Cl)CC1`?
CapD inh: 0.72

How did O=C1NC(=S)NC(=O)C1=C/C=C/c1ccco1 do in these assays?
CapD inh: -11*

Results for COc1ccccc1C(=O)OC1CCN(C)CC1 ?
CapD inh: 0.055

How did COc1cccc(/C=C2/CC(C(C)(C)C)C/C(=C\c3cccc(OC)c3OC)C2=O)c1OC (stereo unspecified) do in these assays?
CapD inh: -9.2*

How did CC[n+]1c(/C=C2/C=C(C)CC(C)C2)sc2ccccc21 (stereo unspecified) do in these assays?
CapD inh: -0.23

What do the screens show for `O=C(O)c1ccc(-n2c(-c3ccccc3)cc3c2CCCC3)cc1`?
CapD inh: -0.13

Results for CC1CCN(c2cc(N(C)CCO)c([N+](=O)[O-])c3nonc23)CC1 ?
CapD inh: -2.9

How did O=C(CC1SC(=O)N(CN2CCOCC2)C1=O)Nc1cccc(O)c1 (stereo unspecified) do in these assays?
CapD inh: -0.46

Results for CNC(=O)c1cn(-c2ccccc2)c(=O)c2ccccc12 ?
CapD inh: 4.8

How did N#C/C(=C\C=C\c1ccco1)c1nc(-c2ccccc2)cs1 do in these assays?
CapD inh: -4.3*

What do the screens show for `CC1(C)CCc2cc(CN3CCN(c4ncc(C(F)(F)F)cc4Cl)CC3)ccc2O1`?
CapD inh: -1.2

What do the screens show for `COc1cccc(NC(=O)c2ccc(-n3cnc4cccnc43)cc2)c1`?
CapD inh: 4

How did CN(C)CCC(O)(CCc1ccccc1)c1ccccc1 (stereo unspecified) do in these assays?
CapD inh: 0.51

What do the screens show for `CN=C(Nc1cccc(C(F)(F)F)c1)c1ccncc1`?
CapD inh: -0.96

Results for Cc1noc(/C=C/N(C)C)c1S(=O)(=O)N1CCCC(C(=O)NC2CCCCC2)C1 (stereo unspecified) ?
CapD inh: 1.7

How did COC(=O)C(=C/C=C/N1CCCCC1)C(=O)OC do in these assays?
CapD inh: -4.8*

Results for COc1ccc(Cl)cc1C(=O)N/N=C/c1cc(Br)cc(OC)c1O ?
CapD inh: 0.14

Results for CC(OC(=O)/C=C/c1cccs1)C(=O)Nc1cccc(C(F)(F)F)c1 (stereo unspecified) ?
CapD inh: -1

What do the screens show for `Cc1ccc(C)c(N2S(=O)(=O)c3ccccc3S2(=O)=O)c1`?
CapD inh: -0.28

How did O=C(Nc1ccccc1N1CCCCC1)C1CCCCC1 do in these assays?
CapD inh: -0.64

Results for CCOC(=O)c1c[nH]c2c(F)ccc(F)c2c1=O ?
CapD inh: 2.8

Results for CCOC(=O)c1sc(NC(=O)Cn2c3ccccc3c(=O)c3ccccc32)nc1C ?
CapD inh: 24

What do the screens show for `O=c1oc(-c2cc3ccccc3s2)ns1`?
CapD inh: 1.2

Results for CCC1CCCCN1C(=O)CSCc1ccc(Cl)cc1 (stereo unspecified) ?
CapD inh: 0.29

What do the screens show for `CCOC(=O)c1c(C)cccc1NC(=O)c1cccs1`?
CapD inh: -1.7*

How did CCc1ccc2ncc(S(=O)(=O)c3ccccc3)c(N3CCOCC3)c2c1 do in these assays?
CapD inh: -0.41

How did O=C1NC(=O)N(c2ccccc2)C(=O)/C1=C/C=C/c1ccco1 do in these assays?
CapD inh: -1.1
